Most compounds without a hit are left out; they make up all but 21% or so of the library.
Gal4-VP16 FLuc = VP16 counterscreen qHTS for inhibitors of ROR gamma transcriptional activity. Drosophila S2 Gal4-VP16 UAS-luciferase, luminescence, 20 h. Potency, µM (top dose mostly 53.6 µM), without a hit: top-dose activity, negative = inhibition, hits mostly inhibitors. hit rate 3.5% among 310,000;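 also: Gal4-VP16 expression switched on by copper sulfate through the metallothionein promoter; potency is read from the fitted curve at half-maximal effect; nearly all actives have a fitted effect of over 50% in size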
IL1B secr inh = qHTS for Inhibitors of Inflammasome Signaling: IL-1-beta AlphaLISA Primary Screen; THP-1 LPS/ATP IL-1B secretion, AlphaLISA, 16 h; stronger effect = lower value; activity change, % at 57.5 µM; hit rate 4.7% among 360,000; AID 743279, 2014; in the data active = activity change below about -50%; inconclusive = mostly about -30% to -49%
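Secreted IL-1B measured by AlphaLISA bead assay after 16 h compound exposure of THP-1 cells; compounds (final up to 57.5 uM) added 1 h before LPS (250 ng/mL) and ATP (1.25 mM) stimulation; lower signal means less secretion.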
TDP1 cell noCPT = qHTS for Inhibitors of human tyrosyl-DNA phosphodiesterase 1 (TDP1): qHTS in cells in absence of CPT; Potency, µM (top dose mostly 46.2 µM), for inactives: at the highest dose activity change, negative = growth inhibition, hits mostly inhibitors; DT40 Tdp1-/- hTDP1 cells, no CPT, ATP luminescence, 48 h; hit rate 15% among 420,000; also: potency is read from the fitted curve at half-maximal effect; nearly all actives have a fitted effect of over 55% in size
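Luminescent ATP content (CellTiter-Glo) served as the growth readout. Knockout chicken DT40 cells expressing human TDP1 were exposed to compounds without camptothecin for a minimum 48 hr at 37 °C.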
TDP1 cell CPT = qHTS for Inhibitors of human tyrosyl-DNA phosphodiesterase 1 (TDP1): qHTS in cells in presence of CPT; chicken DT40 Tdp1-/-;hTDP1 cells + 20 nM CPT, ATP luminescence, 48 h; Potency, µM (doses to about 46.2 µM), inactives show at the top dose activity change, negative = growth inhibition, usual class: inhibitors; hit rate 12% among 420,000; also: potency is read from the fitted curve at half-maximal effect; nearly all actives have a fitted effect of over 55% in size
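Chicken DT40 Tdp1-/- cells stably complemented with human TDP1 were seeded at 400 cells/well in medium containing 20 nM camptothecin, exposed to pin-transferred compounds, and grown at 37 °C for at least 48 hr. Viability was read as ATP luminescence.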
RORgamma inh = qHTS for inhibitors of ROR gamma transcriptional activity; Nuclear receptor ROR-gamma (Mus musculus), P51450; Drosophila S2 Gal4-RORgamma UAS-luciferase reporter, 20 h; Potency, µM (doses to about 53.6 µM), for the others: at the top dose activity change, negative = inhibition, hits mostly inhibitors; hit rate 5.4% among 310,000; AID 2551, 2010; also: potency is read from the fitted curve at half-maximal effect; nearly all actives have a fitted effect of over 60% in size
Target sequence (P51450 whole entry, looked up, the tested form may be a part): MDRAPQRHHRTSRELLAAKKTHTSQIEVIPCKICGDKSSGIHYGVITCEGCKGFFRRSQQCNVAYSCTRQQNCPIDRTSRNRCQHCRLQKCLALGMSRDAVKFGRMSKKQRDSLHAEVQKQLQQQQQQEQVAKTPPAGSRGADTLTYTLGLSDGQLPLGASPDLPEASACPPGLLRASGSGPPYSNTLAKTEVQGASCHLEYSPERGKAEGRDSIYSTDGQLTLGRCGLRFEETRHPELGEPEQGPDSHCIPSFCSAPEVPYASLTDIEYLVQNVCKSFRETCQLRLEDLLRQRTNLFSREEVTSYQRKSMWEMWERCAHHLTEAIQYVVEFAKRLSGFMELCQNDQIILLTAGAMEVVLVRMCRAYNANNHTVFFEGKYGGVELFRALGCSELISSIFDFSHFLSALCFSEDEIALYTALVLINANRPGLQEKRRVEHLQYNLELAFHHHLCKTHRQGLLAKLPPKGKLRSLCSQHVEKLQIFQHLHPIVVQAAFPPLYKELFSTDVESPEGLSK
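Read-out: Photinus luciferase luminescence; inhibitors lower reporter signal. Insect Schneider cells with Gal4-ROR gamma fusion under metallothionein promoter, UAS reporter; 700 uM final copper sulfate induction, 20 hr, ambient temperature.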
ELG1 DNA repair = qHTS screen for small molecules that inhibit ELG1-dependent DNA repair in human embryonic kidney (HEK293T) cells expressing luciferase-tagged ELG1 | HEK293T ELG1-luciferase reporter, luminescence, 16 h; DNA damage induced by 5-fluorouridine | Potency, µM (series often up to 46.1 µM), for inactives: top-dose activity change, negative = inhibition, actives largely listed as inhibitors | hit rate 2.3% among 330,000 | AID 504467, 2011; also: potency is read from the fitted curve at half-maximal effect; nearly all actives have a fitted effect of over 55% in size
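Cells (2,000 per well) received 5-fluorouridine plus test compound or DMSO and were incubated 16 hr at 37 °C, 5% CO2. Luciferase activity was read by luminescence 30 min after ONE-Glo addition; signal suppression marked inhibition of damage-induced ELG1 function.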
ELG1 FLuc counter = qHTS screen for small molecules that inhibit ELG1-dependent DNA repair: Hit Confirmation in Cell-Based Luciferin Assay. cell-free firefly luciferase luminescence counter-screen, ViewLux. hit rate 3% among 350. Potency, µM (doses to about 46.1 µM), inactives show top-dose activity change, negative = inhibition, usual class: inhibitors. shares compounds with ELG1 DNA repair. AID 624247, 2012; also: potency is read from the fitted curve at half-maximal effect
ELG1 Luc conf = HTS assay for small molecules that inhibit ELG1-dependent DNA repair in human embryonic kidney (HEK293T) cells expressing luciferase-tagged ELG1: Hit Confirmation; hit rate 68% among 670; Potency, µM (series often up to 46.1 µM), without a hit: at the top dose activity change, negative = inhibition, actives largely listed as inhibitors; AID 624248, 2012; HEK293T ELG1-luciferase levels, luminescence; cells co-treated with 5-fluorouridine; shares compounds with ELG1 DNA repair; also: potency is read from the fitted curve at half-maximal effect; nearly all actives have a fitted effect of over 55% in size
ELG1-Luc MMS = MMS-stimulated human ELG1 repair inhibition, confirmed. shares compounds with ELG1 DNA repair. HEK293T luciferase-tagged ELG1 level, MMS stimulated. Potency, µM (series often up to 46.1 µM), inactives show at the highest dose activity change, negative = inhibition, actives largely listed as inhibitors. hit rate 53% among 670. AID 624249; also: potency is read from the fitted curve at half-maximal effect; nearly all actives have a fitted effect of over 60% in size
ELG1 5-FU = qHTS screen for small molecules that inhibit ELG1-dependent DNA repair: Hit Confirmation with 5FU Viability; shares compounds with ELG1 DNA repair; Potency, µM (doses to about 46.1 µM), inactives show at the highest dose activity change, negative = viability loss, hits mostly cytotoxic; 670 tested, under 10 active; cell viability with 5-FU, ELG1-dependent repair;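 also: ELG1-luc HEK293T cells cotreated with 5-fluorouridine at 10 µM final; potency is read from the fitted curve at half-maximal effect; viability measured 16 h after compound addition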
ELG1 MMS viab = qHTS screen for small molecules that inhibit ELG1-dependent DNA repair: Hit Confirmation with MMS Viability; shares compounds with ELG1 DNA repair; Potency, µM (doses to about 46.1 µM), for inactives: at the top dose activity change, negative = viability loss, usual class: cytotoxic; Cell viability with MMS, ELG1-dependent DNA repair; hit rate 33% among 670; AID 624251, 2012;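 also: ELG1-luc HEK293T cells co-treated with 10 µM MMS; potency is read from the fitted curve at half-maximal effect; viability read 16 h after compound addition; nearly all actives have a fitted effect of over 60% in size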
ELG1 unstim viab = qHTS screen for small molecules that inhibit ELG1-dependent DNA repair: Hit Confirmation with Unstimulated Viability Assay. shares compounds with ELG1 DNA repair. cell viability counter-screen, unstimulated, luminescence. Potency, µM (highest dose often 45.9 µM), inactives show at the top dose activity change, negative = loss of viability, usual class: cytotoxic. hit rate 8% among 900;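 also: potency is read from the fitted curve at half-maximal effect; compound exposure lasted 16 hours before reading; nearly all actives have a fitted effect of over 55% in size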
FLuc biochem = qHTS screen for small molecules that inhibit ELG1-dependent DNA repair: Hit Confirmation in Biochemical Luciferin Assay. shares compounds with ELG1 DNA repair. purified firefly luciferase, luminescence counter-screen. Potency, µM (highest dose often 57.5 µM), for inactives: at the top dose activity, negative = inhibition, most hits filed as inhibitors. hit rate 10% among 350. AID 624253, 2012; also: potency is read from the fitted curve at half-maximal effect
An asterisk follows results filed as active; u = inconclusive; x = no result shown; [ ] = dose if it differs, or a comment. Unless noted, calls follow the shape of the dose curve; as a rule, active = well fitted curve in the direction sought with a large enough effect; inconclusive = small, poorly fitted or top-dose-only effect, or another doubt; inactive = no such curve, though single readings can be large; an effect the other way counts as inactive or inconclusive. % is scaled to controls: 0 for no effect and ±100 for the full control effect.

SMILES	Gal4-VP16 FLuc	IL1B secr inh	TDP1 cell noCPT	TDP1 cell CPT	RORgamma inh	ELG1 DNA repair	ELG1 FLuc counter	ELG1 Luc conf	ELG1-Luc MMS	ELG1 5-FU	ELG1 MMS viab	ELG1 unstim viab	FLuc biochem
COc1cccc(NC(=O)C2(C)CCCN2C(=O)C(C)C)c1OC (configuration not stated)	x	0	-9%	-1%	x	x	x	x	x	x	x	x	x
Cn1cnc(Sc2ncnc3nc[nH]c23)c1[N+](=O)[O-]	-2%	-5	2%	-3%	-2%	u	0%	u	u	-1%	-1%	16µM*	4%
Cc1cccc(NC(=O)C2CCN(c3ncnc4c3nc3n4CCCCC3)CC2)n1	-18%	52	-29%	u	u	1.8µM*	5%	5µM*	u	u	-11%	u	-5%
COc1ccc(OC)c(S(=O)(=O)N2CCN(CC(O)COc3ccccc3)CC2)c1 (configuration not stated)	2%	10	-28%	-1%	15%	-21%	x	x	x	x	x	x	x
Cc1ccc(NC(=O)CCc2nnc3ccc(N4CCC(C)CC4)nn23)nc1	-9%	-53*	-3%	-24%	9%	2.9µM*	x	4.4µM*	29%	u	0%	u	x
Cc1ccccc1N1CCN(C2=NC(=O)/C(=C/c3cn[nH]c3-c3ccccc3)S2)CC1	-15%	7	u	u	-4%	0.82µM*	33%	1.3µM*	0%	u	1%	0%	-3%
CC[C@@]1(C(=O)OC)N[C@H](CN(C)C(=O)Nc2ccc(C(F)(F)F)cc2)[C@@H]2C(=O)N(C)C(=O)[C@@H]21	x	16	-24%	-14%	x	1%	x	x	x	x	x	x	x
Cc1ccc(CNC(=O)c2ccc(N3CCC4(CC3)CC(c3ccccc3)=NO4)c(NC(=O)c3ccco3)c2)cc1	-2%	-24	u	u	2%	1.2µM*	x	u	u	u	u	1%	x
Cc1ccc2c(=O)c(C(=O)c3cccc(Cl)c3)cn(CC(=O)NCc3ccc(F)cc3)c2n1	x	x	u	-21%	x	x	x	x	x	x	x	x	x
Cc1ccc(-c2ccc(CN3C(C)C(=O)N(Cc4cn(Cc5ccco5)nn4)CCS3(=O)=O)cc2)cc1 (configuration not stated)	x	-10	u	u	x	x	x	x	x	x	x	x	x
CCN1C(=O)[C@H]2[C@H]3[C@H](O)[C@H](O)C/C(=N/O[C@@H](C)c4cc(-c5c(C)cc(C)cc5C)no4)[C@@H]3CC[C@@H]2C1=O	-8%[10 µM]	x	x	x	26%[10 µM]	x	x	x	x	x	x	x	x
O=C(Nc1ccc(-c2nc3ccccc3[nH]2)cc1)c1c(F)c(F)c(F)c(F)c1F	-5%	-7	-7%	-2%	-12%	-19%	x	x	x	x	x	x	x
Cc1cc(C(=O)COC(=O)c2cccnc2Cl)c(C)n1C	x	15	12%	1%	x	u	-8%	x	x	x	x	u	0.26µM*
COc1ccc(CCc2nnc(CCC(=O)N(C)Cc3ccnc4ccccc34)o2)cc1	u	-28	4.6µM*	u	u	u	x	u	7.1µM*	-7%	6.3µM*	u	x
Cc1cccc(N2CCN(S(=O)(=O)c3c(C(=O)N4CCCCC4)c(C)n(C)c3C)CC2)c1C	9%	0	u	u	18%	-25%	x	x	x	x	x	x	x
COc1ccc(-c2nc3c(c4nnc(SC(C)C(=O)Nc5ccccc5)n24)COC(C)(C)C3)cc1 (configuration not stated)	-7%	9	-3%	0%	14%	u	x	x	x	x	x	x	x
COc1ccc2cc3c(N)nn(C(=O)c4ccccc4[N+](=O)[O-])c3nc2c1	-21%	x	2.3µM*	2.6µM*	u	2.3µM*	x	1.8µM*	14µM*	4%	u	u	x
O=C(CSc1nc2ccccc2c(=O)n1-c1ccccc1)N/N=C/C=C/c1ccccc1[N+](=O)[O-]	8%	u	u	u	11%	2.9µM*	3%	10µM*	3%	u	u	-1%	-11%
CCc1nc2c(OCC(=O)C(C)(C)C)cccn2c1N(C)C(=O)C(C)C	x	19	-15%	u	x	x	x	x	x	x	x	x	x
O=S(=O)(c1ccc2ccccc2c1)n1nc(-c2ccco2)nc1NCc1ccc(F)cc1	x	x	-27%	1%	x	x	x	x	x	x	x	x	x
COc1ccc(NC(=O)/C(C#N)=C/c2cc(C)n(-c3ccc(N4CCOCC4)c([N+](=O)[O-])c3)c2C)cc1	8%	-13	2.3µM*	3.7µM*	41%	2.9µM*	x	4.4µM*	4µM*	-1%	u	u	x

Assay outcomes: PubChem, National Center for Advancing Translational Sciences (NCATS)
